“And” between values parts separate entries of the source, which are not always exact repeats. Identical values can stand only once. Hit rate of the full screen: of about 5,500 compounds, about 2,000 (36%) were called active. Inconclusive results (about 18%) are left out. No stated cut-off is given here; in the data, active means normalized growth mostly below about 0.91 (no sharp cut-off); inconclusive means no clear call, values can overlap the other calls; inactive means mostly above about 0.92. This is one part of the list.
Assay: chemical genetic growth profiling, strain panel (AID 1159580);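 further: tested at 20 µM; growth read once vehicle control cultures reached saturation at 30 °C; 1 = growth at the plate median or of vehicle wells; lower values mean less growth of the strain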
Conditions: growth OD

Measured: normalized growth

COc1ccccc1N1CCN(CCCNc2cc(=O)n(C)c(=O)n2C)CC1
inactive: S. cerevisiae deletion strains, locus YJR043C, strain POL32, hits give low values 1.01 | S. cerevisiae deletion strains, locus YJR075W, strain HOC1, hits give low values 0.991 | S. cerevisiae deletion strains, locus YKL009W, strain mrt4, hits give low values 0.976 | S. cerevisiae deletion strains, locus YKL068W, hits give low values 0.978 | S. cerevisiae deletion strains, locus YKL085W, strain MDH1 (second series), hits give low values 0.985 | S. cerevisiae deletion strains, locus YKL085W, strain MDH1, hits give low values 0.985 | S. cerevisiae deletion strains, locus YKL160W, strain elf1, hits give low values 0.995 | S. cerevisiae deletion strains, locus YKL190W, strain CNB1, hits give low values 0.986 | S. cerevisiae deletion strains, locus YKR001C, strain vps1, hits give low values 0.982 | S. cerevisiae deletion strains, locus YKR026C, strain gcn3, hits give low values 1.02 | S. cerevisiae deletion strains, locus YKR091W, strain srl3, hits give low values 1.01 | S. cerevisiae deletion strains, locus YLL001W, strain dnm1, hits give low values 1.02 | S. cerevisiae deletion strains, locus YLL026W, hits give low values 1.01 | S. cerevisiae deletion strains, locus YLL041C, strain sdh2, hits give low values 1.01 | S. cerevisiae deletion strains, locus YLR027C, strain aat2, hits give low values 1.01 | S. cerevisiae deletion strains, locus YLR039C, strain RIC1, hits give low values 0.937 | S. cerevisiae deletion strains, locus YLR058C, strain SHM2, hits give low values 0.974 | S. cerevisiae deletion strains, locus YLR102C, strain apc9, hits give low values 0.988 | S. cerevisiae deletion strains, locus YLR221C, strain rsa3, hits give low values 1.01 | S. cerevisiae deletion strains, locus YLR258W, strain gsy2, hits give low values 1.02 | S. cerevisiae deletion strains, locus YLR262C, strain YPT6 (second series), hits give low values 1.03 | S. cerevisiae deletion strains, locus YLR262C, strain YPT6, hits give low values 0.857 | S. cerevisiae deletion strains, locus YLR268W, strain sec22, hits give low values 0.982 | S. cerevisiae deletion strains, locus YLR320W, strain mms22, hits give low values 1.02 | S. cerevisiae deletion strains, locus YLR330W, strain CHS5, hits give low values 0.982 | S. cerevisiae deletion strains, locus YLR342W, strain FKS1 (second series), hits give low values 1.03 | S. cerevisiae deletion strains, locus YLR342W, strain FKS1, hits give low values 1.01 | S. cerevisiae deletion strains, locus YLR357W, strain rsc2, hits give low values 1.03 | S. cerevisiae deletion strains, locus YLR370C, strain arc18, hits give low values 1.03 | S. cerevisiae deletion strains, locus YLR371W, strain rom2, hits give low values 1 | S. cerevisiae deletion strains, locus YLR384C, strain iki3, hits give low values 1.02 | S. cerevisiae deletion strains, locus YLR418C, strain cdc73, hits give low values 0.97 | S. cerevisiae deletion strains, locus YML016C, strain PPZ1, hits give low values 0.983 | S. cerevisiae deletion strains, locus YML032C, strain rad52, hits give low values 1.01 | S. cerevisiae deletion strains, locus YML120C, strain ndi1, hits give low values 1 | S. cerevisiae deletion strains, locus YML124C, strain tub3, hits give low values 0.997 | S. cerevisiae deletion strains, locus YMR058W, strain fet3, hits give low values 1.01 | S. cerevisiae deletion strains, locus YMR078C, strain ctf18, hits give low values 0.981 | S. cerevisiae deletion strains, locus YMR125W, strain sto1, hits give low values 1.01 | S. cerevisiae deletion strains, locus YMR129W, hits give low values 1.02 | S. cerevisiae deletion strains, locus YMR205C, strain PFK2, hits give low values 1.01 | S. cerevisiae deletion strains, locus YMR223W, strain ubp8, hits give low values 1 | S. cerevisiae deletion strains, locus YMR231W, strain pep5, hits give low values 1.02 | S. cerevisiae deletion strains, locus YMR263W, strain SAP30, hits give low values 0.975 | S. cerevisiae deletion strains, locus YMR307W, strain GAS1, hits give low values 0.969 and 1.01 | S. cerevisiae deletion strains, locus YNL067W, strain RPL9B, hits give low values 0.977 | S. cerevisiae deletion strains, locus YNL071W, strain lat1, hits give low values 1.02 | S. cerevisiae deletion strains, locus YNL128W, strain TEP1, hits give low values 0.983 and 1.01 | S. cerevisiae deletion strains, locus YNL153C, strain GIM3, hits give low values 0.977 | S. cerevisiae deletion strains, locus YNL175C, strain NOP13, hits give low values 1 | S. cerevisiae deletion strains, locus YNL197C, strain WHI3, hits give low values 1 | S. cerevisiae deletion strains, locus YNL209W, strain ssb2, hits give low values 1.01 | S. cerevisiae deletion strains, locus YNL224C, strain SQS1, hits give low values 1 | S. cerevisiae deletion strains, locus YNL233W, strain BNI4, hits give low values 0.986 | S. cerevisiae deletion strains, locus YNL248C, strain rpa49, hits give low values 1 | S. cerevisiae deletion strains, locus YNL250W, strain rad50, hits give low values 0.983 | S. cerevisiae deletion strains, locus YNL271C, strain bni1, hits give low values 0.992 | S. cerevisiae deletion strains, locus YNL298W, strain CLA4, hits give low values 0.982 | S. cerevisiae deletion strains, locus YNL307C, strain MCK1, hits give low values 1.01 | S. cerevisiae deletion strains, locus YNL322C, strain KRE1 (second series), hits give low values 1.01 | S. cerevisiae deletion strains, locus YNL322C, strain KRE1, hits give low values 0.977 and 1.02 | S. cerevisiae deletion strains, locus YNR049C, strain mso1, hits give low values 1.02 | S. cerevisiae deletion strains, locus YNR052C, strain pop2, hits give low values 0.997 | S. cerevisiae deletion strains, locus YOL006C, strain TOP1, hits give low values 0.959 | S. cerevisiae deletion strains, locus YOL012C, strain htz1 0.738 | S. cerevisiae deletion strains, locus YOL147C, strain pex11, hits give low values 0.992 | S. cerevisiae deletion strains, locus YOR001W, strain rrp6, hits give low values 1.02 | S. cerevisiae deletion strains, locus YOR061W, strain CKA2, hits give low values 0.963 | S. cerevisiae deletion strains, locus YOR069W, strain VPS5, hits give low values 0.995 | S. cerevisiae deletion strains, locus YOR070C, strain gyp1, hits give low values 1.01 | S. cerevisiae deletion strains, locus YOR080W, strain dia2, hits give low values 1.01 | S. cerevisiae deletion strains, locus YOR083W, strain WHI5 (second series), hits give low values 0.992 | S. cerevisiae deletion strains, locus YOR083W, strain WHI5, hits give low values 0.989 | S. cerevisiae deletion strains, locus YOR106W, strain vam3, hits give low values 1.01 | S. cerevisiae deletion strains, locus YOR136W, strain idh2, hits give low values 0.997 | S. cerevisiae deletion strains, locus YOR144C, strain elg1, hits give low values 0.996 | S. cerevisiae deletion strains, locus YOR184W, strain ser1, hits give low values 1 | S. cerevisiae deletion strains, locus YOR265W, strain rbl2, hits give low values 1.01 | S. cerevisiae deletion strains, locus YOR270C, strain vph1, hits give low values 1.03 | S. cerevisiae deletion strains, locus YOR290C, strain snf2, hits give low values 1 | S. cerevisiae deletion strains, locus YOR316C, strain cot1, hits give low values 0.988 | S. cerevisiae deletion strains, locus YPL051W, strain arl3, hits give low values 1.01 | S. cerevisiae deletion strains, locus YPL055C, strain LGE1, hits give low values 0.965 | S. cerevisiae deletion strains, locus YPL078C, strain atp4, hits give low values 1.03 | S. cerevisiae deletion strains, locus YPL106C, strain sse1, hits give low values 1.01 | S. cerevisiae deletion strains, locus YPL240C, strain hsp82, hits give low values 1.03 | S. cerevisiae deletion strains, locus YPL241C, strain CIN2, hits give low values 1 and 0.997 | S. cerevisiae deletion strains, locus YPR119W, strain clb2, hits give low values 0.999 | S. cerevisiae deletion strains, locus YPR141C, strain kar3, hits give low values 0.967 | S. cerevisiae deletion strains, locus YPR163C, strain tif3, hits give low values 1 | S. cerevisiae deletion strains, locus YPR167C, strain met16, hits give low values 0.984 | S. cerevisiae deletion strains, strain wtn01, hits give low values 0.991 | S. cerevisiae strains, strain wild type, hits give low values 0.997

From PubChem BioAssay AID1159580 (chemical genetic matrix, 2015)
